# Screening results from PubChem.
# CBX7 AlphaScr = blocks human CBX7 binding to H3K27me3 peptide; AlphaScreen His6-CBX7 / biotin-H3K27me3 peptide binding; active compounds read low; normalised signal (fraction of DMSO) (concentration not given with the values); actives 1.1% (n = 66,000); O95931; in the data active = normalised signal below about 0.5
# Target sequence (O95931 whole entry, looked up): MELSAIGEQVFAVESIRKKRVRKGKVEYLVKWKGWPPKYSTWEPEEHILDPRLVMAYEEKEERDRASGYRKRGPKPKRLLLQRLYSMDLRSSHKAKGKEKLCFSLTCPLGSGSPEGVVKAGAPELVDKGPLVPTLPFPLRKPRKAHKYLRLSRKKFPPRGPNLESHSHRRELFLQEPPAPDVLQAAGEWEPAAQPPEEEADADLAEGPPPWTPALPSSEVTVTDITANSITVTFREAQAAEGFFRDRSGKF
# Active calls of the source: *. Shown is part of a subset that was picked to be rich in hits.
SMILES,CBX7 AlphaScr
CCOC(=O)C1(c2ccccc2)CCN(CCC(=O)Nc2ccc(C)cc2)CC1,0.98
COc1ccc2[nH]c(C)c(CCNCc3nc[nH]c3C)c2c1,0.0075*
COc1ccc2[nH]c(C)c(CCNCC(C)(C)C)c2c1,1.1
COc1ccc2[nH]c(C)c(CCNCc3cccnc3)c2c1,1.1
Cc1ccccc1-n1nnnc1C1(NCCc2c(C)[nH]c3ccccc23)CCCCC1,0.49*
COc1ccc2[nH]c(C)c(CCNCc3ccc(F)cc3F)c2c1,0.51
CC1N=C(c2ccccc2)c2ccccc2N(CC(=O)Nc2ccc(F)c(Cl)c2)C1=O (stereo not drawn),0.86
Nc1nonc1-c1noc(-c2nonc2N)n1,1.1
CCC(C)C1N=C(c2ccccc2)c2cc(Cl)ccc2N(CC(=O)NCC2CCCO2)C1=O (stereo not drawn),0.92
CCOC(=O)C1(c2ccccc2)CCN(CC(=O)Nc2cc(Cl)ccc2OC)CC1,1
COc1ccc2[nH]c(C)c(CCNCc3cccc4ccccc34)c2c1,0.59
O=C1CSC(c2ccc(Cl)cc2)c2c(-c3ccccc3)nn(-c3ccccc3)c2N1 (stereo not drawn),0.92
CCOC(=O)C1(c2ccccc2)CCN(CC(=O)Nc2ccc(F)cc2)CC1,1.1
COc1ccc2[nH]c(C)c(CCNCc3ccc(C#N)cc3)c2c1,0.26*
Cc1ccc(OCCCn2cc(C(=O)c3ccccc3)c3ccccc32)cc1,1
O=c1c2ccccc2nc(/C=C/c2ccccc2)n1-c1ccc(F)c(Cl)c1,1
CNc1ccc(Br)cc1C(=O)c1ccccc1Cl,1.1
O=C(CN1C(=O)CN=C(c2ccccc2Cl)c2cc(Cl)ccc21)NCCCN1CCOCC1,0.93
CCCCCCCc1cc(O)c2c3c(c(=O)oc2c1)CCC(C)C3 (stereo not drawn),0.91
COc1ccccc1-n1c(/C=C/c2ccc(Cl)cc2)nc2ccccc2c1=O,0.92
CN(C)c1ccc(C2SCC(=O)Nc3c2c(-c2ccccc2)nn3-c2ccccc2)cc1 (stereo not drawn),0.42*
COc1cccc(-n2c(/C=C/c3c[nH]c4ccccc34)nc3ccccc3c2=O)c1,1.1
COc1ccc(-n2nnnc2C2(NCCc3c(C)[nH]c4c(Cl)ccc(Cl)c34)CCCCC2)cc1,0.74
CC1N=C(c2ccccc2F)c2cc(Cl)ccc2N(CC(=O)Nc2ccc(N(C)C)cc2)C1=O (stereo not drawn),0.27*
O=C(c1ccccc1)c1cc(Br)ccc1NC(=O)c1c(F)cccc1F,1.1
